Here are results for 1 compound from ChEMBL document CHEMBL2218924, “A broad activity screen in support of a chemogenomic map for kinase signalling research and drug discovery” (Biochem J, 2013).

A word on the residual activity: it is the signal under treatment as a percentage of the control signal.

Assay [1] deals with T1, Ephrin type-A receptor 3 (Homo sapiens) (UniProt P29320).
T1 sequence (whole entry): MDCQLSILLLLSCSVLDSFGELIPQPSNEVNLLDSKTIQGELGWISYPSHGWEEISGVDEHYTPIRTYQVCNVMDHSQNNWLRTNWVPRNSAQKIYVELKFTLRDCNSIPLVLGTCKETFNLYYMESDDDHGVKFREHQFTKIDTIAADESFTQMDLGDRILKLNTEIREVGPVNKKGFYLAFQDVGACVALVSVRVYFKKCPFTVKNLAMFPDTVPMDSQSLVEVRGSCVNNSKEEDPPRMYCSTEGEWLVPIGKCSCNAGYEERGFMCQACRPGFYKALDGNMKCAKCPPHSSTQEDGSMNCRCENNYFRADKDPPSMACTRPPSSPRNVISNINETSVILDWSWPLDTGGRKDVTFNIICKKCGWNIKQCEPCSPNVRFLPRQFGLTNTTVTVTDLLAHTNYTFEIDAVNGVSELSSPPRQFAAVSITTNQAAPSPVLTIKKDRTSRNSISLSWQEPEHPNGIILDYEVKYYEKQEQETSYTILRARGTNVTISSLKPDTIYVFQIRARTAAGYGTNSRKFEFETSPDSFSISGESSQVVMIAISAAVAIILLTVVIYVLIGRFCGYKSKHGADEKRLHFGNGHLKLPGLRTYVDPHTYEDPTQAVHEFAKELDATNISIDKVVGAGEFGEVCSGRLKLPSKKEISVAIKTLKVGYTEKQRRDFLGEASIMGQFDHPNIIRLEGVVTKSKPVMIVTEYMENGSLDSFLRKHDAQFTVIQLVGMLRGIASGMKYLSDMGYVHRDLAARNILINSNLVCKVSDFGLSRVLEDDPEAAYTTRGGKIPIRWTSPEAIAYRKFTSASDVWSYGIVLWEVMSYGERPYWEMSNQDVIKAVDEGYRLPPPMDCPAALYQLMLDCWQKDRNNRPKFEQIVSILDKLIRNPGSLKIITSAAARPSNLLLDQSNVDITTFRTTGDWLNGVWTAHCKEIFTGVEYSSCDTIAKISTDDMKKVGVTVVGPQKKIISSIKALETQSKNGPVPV
The following applies: at 10 µM.

In assay [2] the target is Ephrin type-A receptor 4 (Homo sapiens) (UniProt P54764). The following applies: at 1 µM.
Assay [3] has the same target. Conditions: at 10 µM.
Assay [4] deals with Ephrin type-A receptor 5 (Homo sapiens) (UniProt P54756). Conditions: at 1 µM.
For assay [5] the target is unchanged. Conditions: at 10 µM.
Assay [6] deals with Ephrin type-A receptor 7 (Homo sapiens) (UniProt Q15375). Conditions: at 1 µM.
For assay [7] the target is unchanged. Conditions: at 10 µM.
Assay [8] deals with T2, Ephrin type-A receptor 8 (Homo sapiens) (UniProt P29322).
T2 sequence (whole entry): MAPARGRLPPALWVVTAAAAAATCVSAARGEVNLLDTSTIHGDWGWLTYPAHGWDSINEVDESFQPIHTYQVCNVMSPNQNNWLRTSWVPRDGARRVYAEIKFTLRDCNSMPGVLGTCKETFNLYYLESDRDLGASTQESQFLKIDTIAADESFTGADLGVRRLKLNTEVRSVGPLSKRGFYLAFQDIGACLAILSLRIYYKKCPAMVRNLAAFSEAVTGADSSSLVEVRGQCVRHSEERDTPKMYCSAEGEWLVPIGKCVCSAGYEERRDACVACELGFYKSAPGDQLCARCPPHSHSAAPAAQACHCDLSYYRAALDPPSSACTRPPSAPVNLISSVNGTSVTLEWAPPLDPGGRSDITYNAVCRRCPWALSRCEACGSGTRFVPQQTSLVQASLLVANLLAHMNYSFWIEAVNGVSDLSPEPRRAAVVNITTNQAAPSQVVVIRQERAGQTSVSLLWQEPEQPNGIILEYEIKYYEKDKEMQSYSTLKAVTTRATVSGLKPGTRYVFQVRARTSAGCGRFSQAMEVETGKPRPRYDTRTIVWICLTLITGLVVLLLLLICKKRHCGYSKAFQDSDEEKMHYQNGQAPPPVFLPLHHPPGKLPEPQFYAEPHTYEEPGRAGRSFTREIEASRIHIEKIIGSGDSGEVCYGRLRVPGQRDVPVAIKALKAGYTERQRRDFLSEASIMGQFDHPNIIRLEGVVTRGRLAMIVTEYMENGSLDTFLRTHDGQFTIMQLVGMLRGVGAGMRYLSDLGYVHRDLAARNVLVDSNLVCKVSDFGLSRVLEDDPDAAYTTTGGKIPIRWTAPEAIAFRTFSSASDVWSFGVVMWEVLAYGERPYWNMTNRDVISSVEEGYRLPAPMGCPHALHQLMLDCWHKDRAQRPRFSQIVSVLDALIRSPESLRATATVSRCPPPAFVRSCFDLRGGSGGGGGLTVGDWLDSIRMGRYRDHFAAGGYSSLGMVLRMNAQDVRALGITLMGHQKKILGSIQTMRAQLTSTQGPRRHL
The following applies: at 1 µM.

The target of assay [9] is T2, Ephrin type-A receptor 8 (Homo sapiens). The following applies: at 10 µM.
Assay [10] has as its target T3, Ephrin type-B receptor 1 (Homo sapiens) (UniProt P54762).
T3 sequence (whole entry): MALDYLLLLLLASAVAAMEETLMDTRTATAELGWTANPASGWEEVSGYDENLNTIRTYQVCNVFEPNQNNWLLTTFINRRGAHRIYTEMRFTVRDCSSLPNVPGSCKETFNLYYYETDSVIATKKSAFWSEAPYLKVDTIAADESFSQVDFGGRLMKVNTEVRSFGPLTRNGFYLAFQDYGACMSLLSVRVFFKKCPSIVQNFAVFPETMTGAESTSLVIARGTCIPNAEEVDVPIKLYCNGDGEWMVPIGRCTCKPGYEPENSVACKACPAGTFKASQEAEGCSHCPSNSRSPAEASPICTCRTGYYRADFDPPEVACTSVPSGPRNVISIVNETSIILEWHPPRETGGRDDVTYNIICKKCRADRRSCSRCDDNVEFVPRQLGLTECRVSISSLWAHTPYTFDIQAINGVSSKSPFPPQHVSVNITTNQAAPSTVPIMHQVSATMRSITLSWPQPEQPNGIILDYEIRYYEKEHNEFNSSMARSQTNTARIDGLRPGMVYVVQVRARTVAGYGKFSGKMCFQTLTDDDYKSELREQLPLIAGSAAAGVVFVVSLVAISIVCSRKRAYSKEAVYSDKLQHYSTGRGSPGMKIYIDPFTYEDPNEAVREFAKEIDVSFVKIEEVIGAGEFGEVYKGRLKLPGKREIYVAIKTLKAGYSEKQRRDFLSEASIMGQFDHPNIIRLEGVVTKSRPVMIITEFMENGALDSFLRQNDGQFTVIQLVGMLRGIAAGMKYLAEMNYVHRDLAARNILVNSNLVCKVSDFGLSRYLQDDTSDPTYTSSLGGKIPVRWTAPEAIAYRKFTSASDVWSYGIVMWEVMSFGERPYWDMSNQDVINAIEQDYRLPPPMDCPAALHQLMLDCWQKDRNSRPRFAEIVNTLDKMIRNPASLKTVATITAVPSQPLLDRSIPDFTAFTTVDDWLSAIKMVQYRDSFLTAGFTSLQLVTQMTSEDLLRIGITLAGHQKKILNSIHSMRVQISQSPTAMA
The following applies: at 1 µM.

Chain of Ephrin type-A receptor 7 (Homo sapiens) (Q15375 28-998 limits assumed): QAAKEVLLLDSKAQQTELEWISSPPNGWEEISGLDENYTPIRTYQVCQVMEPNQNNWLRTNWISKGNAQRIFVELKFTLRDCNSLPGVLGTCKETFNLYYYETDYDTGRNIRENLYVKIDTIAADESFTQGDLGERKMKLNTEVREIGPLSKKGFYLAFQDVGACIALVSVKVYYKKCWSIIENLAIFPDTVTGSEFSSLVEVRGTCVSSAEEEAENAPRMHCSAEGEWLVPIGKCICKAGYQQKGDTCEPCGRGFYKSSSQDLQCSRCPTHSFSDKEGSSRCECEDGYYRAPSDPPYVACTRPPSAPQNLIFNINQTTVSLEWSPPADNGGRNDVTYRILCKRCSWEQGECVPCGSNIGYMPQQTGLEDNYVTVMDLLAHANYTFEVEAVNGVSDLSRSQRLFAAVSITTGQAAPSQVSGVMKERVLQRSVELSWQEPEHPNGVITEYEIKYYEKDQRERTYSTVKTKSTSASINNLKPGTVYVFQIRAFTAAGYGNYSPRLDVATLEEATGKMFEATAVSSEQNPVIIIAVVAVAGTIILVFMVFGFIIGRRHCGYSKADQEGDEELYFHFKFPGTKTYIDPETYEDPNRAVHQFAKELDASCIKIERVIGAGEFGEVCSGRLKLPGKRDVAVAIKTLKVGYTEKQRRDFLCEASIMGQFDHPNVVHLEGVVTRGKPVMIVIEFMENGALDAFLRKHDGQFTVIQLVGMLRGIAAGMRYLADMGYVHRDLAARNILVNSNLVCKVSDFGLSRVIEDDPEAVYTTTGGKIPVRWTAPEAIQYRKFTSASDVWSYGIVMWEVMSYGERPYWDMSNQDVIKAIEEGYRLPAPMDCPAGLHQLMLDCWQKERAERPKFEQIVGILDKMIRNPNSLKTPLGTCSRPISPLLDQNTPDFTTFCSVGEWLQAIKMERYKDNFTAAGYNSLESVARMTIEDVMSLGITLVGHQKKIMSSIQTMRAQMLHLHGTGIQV
Chain of Ephrin type-A receptor 5 (Homo sapiens) (P54756 whole entry): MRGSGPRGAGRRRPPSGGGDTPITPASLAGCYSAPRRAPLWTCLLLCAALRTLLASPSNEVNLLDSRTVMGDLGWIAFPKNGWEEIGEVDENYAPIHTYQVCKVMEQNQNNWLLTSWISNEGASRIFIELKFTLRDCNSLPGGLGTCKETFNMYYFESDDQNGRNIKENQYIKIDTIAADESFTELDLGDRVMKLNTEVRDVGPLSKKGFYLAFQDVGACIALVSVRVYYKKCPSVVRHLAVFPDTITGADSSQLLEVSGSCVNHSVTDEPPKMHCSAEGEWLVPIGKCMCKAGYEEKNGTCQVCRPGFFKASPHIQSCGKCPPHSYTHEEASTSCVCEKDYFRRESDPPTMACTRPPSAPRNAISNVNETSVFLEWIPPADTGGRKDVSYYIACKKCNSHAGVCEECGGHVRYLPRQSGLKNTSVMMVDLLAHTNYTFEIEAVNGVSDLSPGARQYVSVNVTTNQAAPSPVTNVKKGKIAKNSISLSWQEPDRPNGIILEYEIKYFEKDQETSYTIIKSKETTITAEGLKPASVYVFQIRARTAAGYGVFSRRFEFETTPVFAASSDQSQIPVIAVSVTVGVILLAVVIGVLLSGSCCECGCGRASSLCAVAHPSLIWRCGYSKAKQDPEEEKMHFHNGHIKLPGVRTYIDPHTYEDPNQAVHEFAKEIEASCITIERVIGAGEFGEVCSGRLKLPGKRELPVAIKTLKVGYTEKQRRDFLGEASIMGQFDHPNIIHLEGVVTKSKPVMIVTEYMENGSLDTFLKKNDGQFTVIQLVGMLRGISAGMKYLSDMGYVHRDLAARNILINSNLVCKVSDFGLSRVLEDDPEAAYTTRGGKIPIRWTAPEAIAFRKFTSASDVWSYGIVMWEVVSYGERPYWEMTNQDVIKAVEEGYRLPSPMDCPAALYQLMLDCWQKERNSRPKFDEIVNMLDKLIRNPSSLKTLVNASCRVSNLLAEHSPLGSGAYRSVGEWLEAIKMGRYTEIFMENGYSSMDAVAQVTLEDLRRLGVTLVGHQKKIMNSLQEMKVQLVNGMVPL
Chain of Ephrin type-A receptor 4 (Homo sapiens) (P54764 whole entry): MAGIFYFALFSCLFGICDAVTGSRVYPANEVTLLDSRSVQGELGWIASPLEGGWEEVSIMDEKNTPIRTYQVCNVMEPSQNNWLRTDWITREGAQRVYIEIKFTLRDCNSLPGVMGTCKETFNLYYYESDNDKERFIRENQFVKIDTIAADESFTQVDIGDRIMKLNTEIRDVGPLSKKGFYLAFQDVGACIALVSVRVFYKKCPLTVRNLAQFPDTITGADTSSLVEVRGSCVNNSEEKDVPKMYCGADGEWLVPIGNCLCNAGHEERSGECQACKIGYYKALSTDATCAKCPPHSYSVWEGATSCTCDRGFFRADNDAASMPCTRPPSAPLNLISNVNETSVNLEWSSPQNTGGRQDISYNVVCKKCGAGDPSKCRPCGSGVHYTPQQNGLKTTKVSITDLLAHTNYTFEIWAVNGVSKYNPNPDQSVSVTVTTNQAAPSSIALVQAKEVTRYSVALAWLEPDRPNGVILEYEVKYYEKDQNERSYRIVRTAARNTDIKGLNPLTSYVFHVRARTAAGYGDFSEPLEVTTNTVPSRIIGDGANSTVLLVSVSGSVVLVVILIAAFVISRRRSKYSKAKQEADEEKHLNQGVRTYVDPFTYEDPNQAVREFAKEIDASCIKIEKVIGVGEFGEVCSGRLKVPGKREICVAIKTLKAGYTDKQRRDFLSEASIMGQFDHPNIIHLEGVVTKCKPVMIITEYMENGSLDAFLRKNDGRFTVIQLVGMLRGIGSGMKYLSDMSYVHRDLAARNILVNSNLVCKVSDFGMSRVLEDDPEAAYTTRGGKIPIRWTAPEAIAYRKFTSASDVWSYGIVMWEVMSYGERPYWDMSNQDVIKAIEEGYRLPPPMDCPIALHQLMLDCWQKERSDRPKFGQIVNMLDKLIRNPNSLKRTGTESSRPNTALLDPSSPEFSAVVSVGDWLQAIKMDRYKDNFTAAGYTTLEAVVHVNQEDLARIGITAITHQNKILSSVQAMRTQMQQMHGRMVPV

For the compound `COc1cccc(-c2cc(=O)c3ccccc3o2)c1N`, the residual activity was 108% in assay [1]; 109% in assay [2]; 108% in [3]; 118% in assay [4]; 96% in assay [5]; 98% in assay [6]. The residual activity in assay [7] came out at 97%; in assay [8] it was 105%; in assay [9], 104%; in assay [10] it was 118%.
